From PubChem BioAssay
TEAD-YAP block: TEAD-YAP interaction inhibition, primary screen, TEAD-YAP interaction inhibitor project, luminescence, HEK-TIYL cells | AID 1259422, 2018 | inhibition, % at 9.12 µM | 1.4% of 640,000 active | TEAD-Gal4/YAP UAS-luciferase luminescence; in the data active means inhibition above about 32%;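 further: 0% = median of test compound wells and 100% = reference inhibitor wells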
GPR151 ag: activators of human GPR151, primary screen, cell-based, PathHunter beta-arrestin, luminescence; PathHunter beta-arrestin GPR151 cells; AID 1508602, 2020; 1% of 650,000 active; activation, % at 11.2 µM; G-protein coupled receptor 151 (Homo sapiens), Q8TDV0; in the data active means activation above about 4.9%;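 further: 0% = median of compound wells and 100% = cells with positive control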
FBW7 activator: FBW7 E3 ligase activators, primary screen, biochemical, AlphaScreen, human; F-box/WD repeat-containing protein 7 (Homo sapiens), Q969H0; AlphaScreen FBW7–phospho-cyclin E peptide binding, activator screen; normalized activity (activation), % at 26.1 µM; 0.13% of 650,000 active; AID 1259310, 2017; in the data active means normalized activity above about 1.9%;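 further: purified mutant Fbw7 with reduced substrate affinity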
MITF primary: MITF inhibitors, primary screen, biochemical, AlphaScreen, human; Microphthalmia-associated transcription factor (Homo sapiens), O75030; AlphaScreen MITF homodimerization, bead proximity signal; inhibition, % at 2.6 µM; 0.91% of 650,000 active; in the data active means inhibition above about 50%;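 further: 0% = vehicle wells with protein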
GPR151 confirm: GPR151 activators, triplicate retest, confirmation, cell-based, PathHunter beta-arrestin, luminescence. 6,700 tested, under 10 active. activation, % at 11.2 µM. AID 1508609, 2020. GPR151 PathHunter beta-arrestin cells, 90 min; % of EA-reagent control over plate median. shares compounds with GPR151 ag;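 active means mean percent activation across replicates above the confirmation screen cutoff of 4.91%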
GPR119 counter: GPR119 activators in beta-arrestin cells, counter-screen for GPR151 activator project, cell-based, PathHunter beta-arrestin, luminescence, triplicate | shares compounds with GPR151 ag | 90 min; 0 = compound-well median, 100 = enzyme-acceptor control | activation, % at 11.2 µM | 0.3% of 6,700 active | AID 1508611, 2020;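 active means mean percent activation in the counterscreen above 29.09%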;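 further: counterscreen on off-target GPR119 to flag nonselective hits from the GPR151 activator screen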
Target sequence (Q8TDV5 whole entry, looked up): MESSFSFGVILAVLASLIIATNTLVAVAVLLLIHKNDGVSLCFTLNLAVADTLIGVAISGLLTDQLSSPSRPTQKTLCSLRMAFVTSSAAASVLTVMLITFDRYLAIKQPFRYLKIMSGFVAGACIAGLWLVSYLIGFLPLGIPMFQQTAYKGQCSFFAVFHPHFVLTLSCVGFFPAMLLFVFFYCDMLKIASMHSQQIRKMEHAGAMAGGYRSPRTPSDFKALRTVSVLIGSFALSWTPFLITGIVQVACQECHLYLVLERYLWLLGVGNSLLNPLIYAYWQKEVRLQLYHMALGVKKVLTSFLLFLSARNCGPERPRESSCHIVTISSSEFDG
An asterisk follows results filed as active; ! = a repeat was not active. Rows were chosen to be rich in hits. Some 3.4% of all compounds tested hit in one or more screens of this group.

Results for O=[N+]([O-])c1ccc(-c2ccc(S(=O)(=O)N3CCOCC3)cc2)cc1 ?
TEAD-YAP block: 9; GPR151 ag: 5.6*; FBW7 activator: 0; MITF primary: 3; GPR151 confirm: -1; GPR119 counter: -13

How did Cn1ccnc1SCc1cc(=O)c(OC(=O)c2ccccc2[N+](=O)[O-])co1 do in these assays?
TEAD-YAP block: 6; GPR151 ag: 5.8*; FBW7 activator: 0; MITF primary: 12; GPR151 confirm: 0; GPR119 counter: 0

How did COc1ccccc1Nc1nc(-c2ccccn2)cs1 do in these assays?
TEAD-YAP block: -10; GPR151 ag: -2; FBW7 activator: -2; MITF primary: 18

Results for COc1ccc(Cl)cc1NC(=O)c1cnn2c1NC(c1ccc(OC)c(OC)c1)CC2C(F)(F)F (centres undefined) ?
TEAD-YAP block: -18; GPR151 ag: 8.6*; FBW7 activator: 0; MITF primary: 3; GPR151 confirm: 1; GPR119 counter: 9

Results for COC(=O)COc1ccc2c(-c3ccccc3)cc(=O)oc2c1 ?
TEAD-YAP block: 7; GPR151 ag: -1; FBW7 activator: 0; MITF primary: 4

How did NC1CCN(c2ccnc(NC(=O)Cc3ccc4c(c3)OCO4)c2)CC1 do in these assays?
TEAD-YAP block: 7; GPR151 ag: 3; FBW7 activator: -1; MITF primary: 0

How did COCCN1Cc2cc3cc(C)ccc3nc2OCC1=O do in these assays?
TEAD-YAP block: -2; GPR151 ag: 7.2*; FBW7 activator: 0; MITF primary: 14; GPR151 confirm: 1; GPR119 counter: -4

How did CCCCn1c(SCc2cccc([N+](=O)[O-])c2)nc2ccsc2c1=O do in these assays?
TEAD-YAP block: 2; GPR151 ag: 1; FBW7 activator: 0; MITF primary: -15

How did O=C(CSCCc1ccccn1)Nc1ccccc1Cl do in these assays?
TEAD-YAP block: -13; GPR151 ag: 8.0*; FBW7 activator: 0; MITF primary: 2; GPR151 confirm: 0; GPR119 counter: 0

Results for COc1ccc(-c2cn3cc(C)ccc3n2)cc1OC ?
TEAD-YAP block: -5; GPR151 ag: -8; FBW7 activator: 0; MITF primary: 4

How did CCCCC(=O)NC(c1ccc([N+](=O)[O-])cc1)c1ccc2cccnc2c1O (centres undefined) do in these assays?
TEAD-YAP block: 28; GPR151 ag: 1; FBW7 activator: -2; MITF primary: 31

What do the screens show for `O=C1N=C(N2CCCC2)S/C1=C\c1cn[nH]c1-c1ccccc1`?
TEAD-YAP block: 4; GPR151 ag: 7.6*; FBW7 activator: 0; MITF primary: 0; GPR151 confirm: 0; GPR119 counter: 5

How did Cc1cc(C)n(-c2ccc(NC(=O)C3CCN(Cc4cnc(C)s4)CC3)cc2)n1 do in these assays?
TEAD-YAP block: 3; GPR151 ag: 5.8*!; FBW7 activator: 0; MITF primary: -7; GPR151 confirm: 0; GPR119 counter: -14

What do the screens show for `Cc1ccc(/C(N)=N/OC(=O)COc2ccc(Br)cc2)cc1`?
TEAD-YAP block: -4; GPR151 ag: 8.5*; FBW7 activator: 0; MITF primary: 1; GPR151 confirm: 0; GPR119 counter: 7

How did Cc1cc(NCc2ccccc2)nc(-c2ccc(N3CCN(C)CC3)cc2)n1 do in these assays?
TEAD-YAP block: 7; GPR151 ag: 14*; FBW7 activator: 0; MITF primary: 14; GPR151 confirm: -1; GPR119 counter: -6

Results for O=S(=O)(c1cccc2ccccc12)N1CCN(c2ncccn2)CC1 ?
TEAD-YAP block: 7; GPR151 ag: -1; FBW7 activator: 0; MITF primary: 13

Results for CC1=NN(c2ccc(Cl)cc2)C(=O)/C1=C\c1cccc(O)c1 ?
TEAD-YAP block: 6; GPR151 ag: 0; FBW7 activator: -1; MITF primary: 6

What do the screens show for `O=[N+]([O-])c1cccc(S(=O)(=O)NC23CC4CC(CC(C4)C2)C3)c1`?
TEAD-YAP block: 1; GPR151 ag: 5.3*; FBW7 activator: 0; MITF primary: 4; GPR151 confirm: 1; GPR119 counter: 14

How did CCOC(=O)c1c(C2COc3ccccc3O2)csc1NC(=O)c1ccc(OC)c(OC)c1 (centres undefined) do in these assays?
TEAD-YAP block: 7; GPR151 ag: 0; FBW7 activator: 0; MITF primary: -13

How did O=C(Nc1ccc2c(c1)CN(Cc1cnc(-c3ccccc3)s1)CC2)C1CCCO1 (centres undefined) do in these assays?
TEAD-YAP block: 3; GPR151 ag: 5.2*; FBW7 activator: 0; MITF primary: -13; GPR151 confirm: 0; GPR119 counter: 2

Results for CCOC(=O)CN1C(=O)N[C@@H](c2ccc(Br)cc2)C(C(=O)OC)=C1C ?
GPR151 ag: 5.0*; FBW7 activator: 1; MITF primary: 13; GPR151 confirm: 1; GPR119 counter: 14

Results for O=C(c1ccccc1Cl)n1cc(Cl)cn1 ?
TEAD-YAP block: 5; GPR151 ag: 2; FBW7 activator: 0; MITF primary: -9

How did O=C(c1cc2ccccc2o1)N1CCC(c2nc3ccccc3[nH]2)CC1 do in these assays?
TEAD-YAP block: 14; GPR151 ag: -2; FBW7 activator: 0; MITF primary: 0

What do the screens show for `Cc1ccc2c(c1)C(C)CC(C)(C)N2C(=O)CN1CCN(C)CC1` (centres undefined)?
TEAD-YAP block: -3; GPR151 ag: 2; FBW7 activator: 0; MITF primary: -4

What do the screens show for `COc1cccc2sc(NC(=O)c3ccc(Cl)cc3)nc12`?
TEAD-YAP block: -21; GPR151 ag: 0; FBW7 activator: 0; MITF primary: -2

How did c1ccc(CNc2nc(Nc3nccc4ccccc34)nc3c2ncn3-c2ccsc2)cc1 do in these assays?
TEAD-YAP block: -6; GPR151 ag: 1; FBW7 activator: 0; MITF primary: 5

How did Cc1ccc(S(=O)(=O)CCC(=O)N2CCN(c3ccccn3)CC2)cc1 do in these assays?
TEAD-YAP block: -3; GPR151 ag: 5.1*; FBW7 activator: 0; MITF primary: 4; GPR151 confirm: 0; GPR119 counter: -3

What do the screens show for `COc1ccc(/C=N/NC(=O)c2nc(Cl)c(Cl)c(N)c2Cl)cc1`?
TEAD-YAP block: 2; GPR151 ag: -1; FBW7 activator: 0; MITF primary: -8

How did COc1ccccc1Oc1nnnn1-c1ccc(C(=O)O)cc1 do in these assays?
TEAD-YAP block: -6; GPR151 ag: -1; FBW7 activator: 0; MITF primary: 8
